# The list is not random: actives were taken first. Their share in the collection is about 3.5%.
# TEAD-YAP inh: TEAD-YAP interaction inhibition. HEK-TIYL cells, TEAD-Gal4/YAP UAS-luciferase luminescence. inhibition, % at 9.12 µM. 640,000 tested, 1.4% active; in the data active means inhibition above about 32%;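 further: 0% = median of test compound wells and 100% = reference inhibitor wells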
# MITF primary: blocks human microphthalmia-associated transcription factor; O75030; inhibition, % at 2.6 µM; AlphaScreen MITF homodimerization, bead proximity signal; 650,000 tested, 0.91% active; AID 1259374; in the data active means inhibition above about 50%;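 further: 0% = vehicle wells with protein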
# GPR151 activ: activates the human receptor GPR151; Q8TDV0; PathHunter beta-arrestin GPR151 cells, luminescence; activation, % at 11.2 µM; 650,000 tested, 1% active; AID 1508602; in the data active means activation above about 4.9%;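 further: 0% = median of compound wells and 100% = cells with positive control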
# FBW7 act: activators of human E3 ligase FBW7 | normalized activity (activation), % at 26.1 µM | Q969H0 | 650,000 tested, 0.13% active | AlphaScreen FBW7–phospho-cyclin E peptide binding, activator screen; in the data active means normalized activity above about 1.9%;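 further: purified mutant Fbw7 with reduced substrate affinity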
# GPR151 conf act: confirmation of human GPR151 activators; GPR151 PathHunter beta-arrestin cells, luminescence, 90 min; % of EA-reagent control over plate median; 6,700 tested, under 10 active; shares compounds with GPR151 activ; activation, % at 11.2 µM;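 active means mean percent activation across replicates above the confirmation screen cutoff of 4.91%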
# GPR119 ag: counter-screen for GPR151 activators: effect on human GPR119; activation, % at 11.2 µM; AID 1508611; shares compounds with GPR151 activ; GPR119 PathHunter beta-arrestin cells, luminescence, 90 min; 0 = compound-well median, 100 = enzyme-acceptor control; 6,700 tested, 0.3% active;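 active means mean percent activation in the counterscreen above 29.09%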;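 further: counterscreen on off-target GPR119 to flag nonselective hits from the GPR151 activator screen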
# Target sequence (Q8TDV5 whole entry, looked up): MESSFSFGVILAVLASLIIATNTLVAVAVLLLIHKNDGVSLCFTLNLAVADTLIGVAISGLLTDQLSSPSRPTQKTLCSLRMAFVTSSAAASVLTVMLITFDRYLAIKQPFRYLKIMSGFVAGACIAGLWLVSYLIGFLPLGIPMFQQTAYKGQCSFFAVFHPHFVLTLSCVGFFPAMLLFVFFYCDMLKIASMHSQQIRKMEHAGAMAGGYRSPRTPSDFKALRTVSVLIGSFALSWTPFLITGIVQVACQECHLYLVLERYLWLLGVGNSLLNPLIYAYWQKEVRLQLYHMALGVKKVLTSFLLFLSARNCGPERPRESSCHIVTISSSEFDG
# Active calls of the source: *; x = no result given; ! = not active in a repeat.
SMILES,TEAD-YAP inh,MITF primary,GPR151 activ,FBW7 act,GPR151 conf act,GPR119 ag
COC(=O)[C@@H]1CC[C@H](C)[C@@H](c2ccc(C)cc2)N1C(=O)c1ccc(/C=N/OC[C@@H](O)[C@H]2O[C@@H]3OC(C)(C)O[C@@H]3[C@H]2O)cc1,x,-2.7,6.7*,-0.1,0.6,10.6
Cc1ccc(C)c(NC(=O)CCC(=O)Nc2cc(C)ccc2C)c1,-4.2,7.2,-0.3,0.2,x,x
Nc1nc(N2CCOCC2)nc(N2CCOCC2)c1[N+](=O)[O-],3.2,-4.0,6.5*,-0.3,0.2,-8.9
Clc1ccc2c(c1)CCc1cccnc1C2=C1CCNCC1,-16.1,6.1,7.8*!,-0.2,-0.2,11.1
CN(C)N1C(N)=C(C#N)C(c2ccccc2Cl)C2=C1CCCC2=O (stereo unspecified),4.8,11.1,-1.6,0.1,x,x
COc1ccccc1NC(=O)CN(C)S(=O)(=O)c1ccccc1,0.9,-29.6,-0.5,0.1,x,x
Nc1nc(N2CCOCC2)nc2c1ncn2Cc1ccc(C(F)(F)F)cc1,-2.9,0.3,-0.4,-0.2,x,x
Cc1cc(NC(=O)COC(=O)c2nc(-c3ccccc3)oc2C)no1,12.1,46.4,-1.5,0.1,x,x
O=C(c1cccc(-n2c(=S)[nH]c3cc(Cl)ccc3c2=O)c1)N1CCCC1,-7.9,40.5,-1.3,0.0,x,x
COc1cc(CN2CCN(Cc3ccc(Br)cc3)CC2)cc(OC)c1O,-18.6,11.6,-1.2,0.2,x,x
C=CCNc1cc(CC)nc2c3c(C)cc(C)nc3nn12,-0.6,-5.6,4.2,0.2,x,x
COc1ccc2nc(CN3CCC4(CC3)NC(=O)c3ccccc3O4)ccc2c1,6.8,1.8,0.1,0.1,x,x
CC1CCN(Cc2nnnn2CCCC(=O)N(C)C2CCOC2)CC1 (stereo unspecified),2.7,4.0,8.7*,-0.1,-1.0,-5.9
COC(=O)C1=NNC2C(=O)N(c3ccc(OC)cc3)C(=O)C12 (stereo unspecified),8.0,17.6,6.1*,0.2,0.1,7.6
COC(=O)C(Sc1cc2c(cc1O)OCO2)(C(F)(F)F)C(F)(F)F,2.6,4.6,5.3*,-0.3,0.0,1.0
COc1ccc(OCc2nc(-c3cccc(C(F)(F)F)c3)no2)cc1,5.6,-9.1,-0.3,-0.1,x,x
CC(C)N(CCNc1nc(Nc2ccccn2)nc2c1ncn2C1CCCCC1)C(C)C,16.1,1.9,6.4*,-0.1,-0.2,-13.2
COc1ccc(C2CC(=O)C3=C(C2)Nc2ccccc2NC3c2ccc(Br)s2)cc1 (stereo unspecified),3.2,-0.1,-1.3,0.1,x,x
Cc1ccc(S(=O)(=O)NC(=O)c2cc(C)n(CCN(C(C)C)C(C)C)c2C)cc1,-1.9,-10.3,0.0,0.0,x,x
O=C(Cn1cc2c(n1)CCCC2)NCCCN1CCN(C2CCCCC2)CC1,6.2,13.5,5.0*,0.2,0.7,10.8
Cc1ccc(OC(=O)C2c3ccccc3Oc3ccccc32)c(-n2nc3ccccc3n2)c1,-56.1,8.1,-3.7,-0.1,x,x
CCOC(=O)N1CCN(c2cccc(C)c2C)CC1,0.7,-0.1,-0.5,0.1,x,x
CCCN(CC(=O)Nc1ccccc1C)C(=O)CCl,71.7*,3.2,8.4*,0.2,0.0,-1.4
CCCc1c(O)nc(SCC(=O)N(CC)CC)[nH]c1=O,2.4,10.2,0.4,0.1,x,x
CC1CCC(NC(=O)CCCCCn2c(=S)[nH]c3ccc(Br)cc3c2=O)CC1 (stereo unspecified),-0.8,-2.6,0.7,-0.1,x,x
SMILES,TEAD-YAP inh,MITF primary,GPR151 activ,FBW7 act,GPR151 conf act,GPR119 ag
c1ccc(CNc2ccnc(N3CCN(Cc4ccc5c(c4)OCO5)CC3)n2)cc1,-4.5,10.7,-1.0,0.0,x,x
COc1ccc(CN(C)CCN(C)C)c(OC)c1C,4.2,9.3,6.6*,0.0,0.6,-0.4
COc1ccc(NC(=O)c2cc(S(=O)(=O)N3CCCc4ccccc43)ccc2F)cc1,0.2,2.9,-0.2,0.0,x,x
O=C1c2cccc3c(N4CCOCC4)ccc(c23)C(=O)N1CCOC(=O)C12CC3CC(CC(C3)C1)C2,1.6,-4.2,-0.3,-0.2,x,x
NC(=O)N1CCn2c3c(c4cc(C5CCCCC5)ccc42)CCCC31 (stereo unspecified),3.8,-2.4,2.4,0.0,x,x
Cc1nn(C)cc1CNC(=O)CCc1ccccc1,-9.7,10.3,0.3,0.0,x,x
COc1ccc(NC(=O)N2CCN(C/C=C/c3ccccc3)CC2)cc1OC,11.9,13.3,14.4*,-0.2,-0.5,-8.7
O=C(Nc1nc(-c2ccc(I)cc2)cs1)c1ccc(Cl)s1,-0.2,0.2,5.5*,0.1,1.9,19.4
CCOc1cc(Cl)c(/C=C2/NC(=O)NC2=O)cc1OCC,-10.6,3.7,-1.0,-0.1,x,x
O=C1CCC(=O)N1c1ccc(CSc2nnnn2C2CCCCC2)cc1,-5.8,-2.4,6.9*,0.9,-0.3,-4.0
Cn1c(=O)c(=O)n(C)c2cc(S(=O)(=O)CCC(=O)Nc3ccc(Cl)cc3)ccc21,-9.0,8.1,-0.5,-0.1,x,x
Cn1c2ccccc2c(=O)c2ccccc21,-38.0,-6.3,0.1,0.0,x,x
COc1ccc(OCCOc2ccc(C)cc2[N+](=O)[O-])cc1,-54.8,11.2,0.8,0.4,x,x
COC(=O)C1=C(C)NC2=C(C(=O)CC(c3ccc(OC)cc3)C2)C1c1ccc(OC)c(Br)c1 (stereo unspecified),6.8,-15.0,-0.3,0.0,x,x
CCc1nc2ccccc2c2nn(CC(=O)N3CCOCC3)c(=O)n12,-4.9,-6.0,6.6*,-0.1,0.0,2.3
Fc1cnc(N/N=C\c2ccc(-c3ccccc3)o2)nc1N1CCOCC1,-20.5,7.3,-0.4,-0.1,x,x
O=C(Nc1ccc2[nH]ncc2c1)[C@@H]1CCCN1C(=O)C(O)c1ccc(Cl)cc1 (stereo partly specified),-0.3,10.5,5.2*!,0.0,-0.3,5.5
O=C(CSc1ccc(Br)cc1)Nc1ccc([N+](=O)[O-])cc1,12.9,6.4,6.4*,0.0,0.8,-14.0
Cc1ccccc1-c1nnc2n1N=C(c1ccc(Cl)cc1)CS2,3.5,4.1,6.6*,0.1,-0.4,4.8
O=C(Nc1ccc(N2CCOCC2)cc1)c1csc(-c2csc3ccccc23)n1,4.4,2.5,3.7,-0.1,x,x
COC1CC2CCC(C)C(O)(O2)C(=O)C(=O)N2CCCCC2C(=O)OC(C(C)CC2CCC(O)C(OC)C2)CC(=O)C(C)/C=C(\C)C(O)C(OC)C(=O)C(C)CC(C)/C=C/C=C/C=C/1C (stereo unspecified),-9.2,-9.5,0.6,-0.1,x,x
Nc1c2c(nc3c1CCC3)CCCC2,-3.0,19.3,5.0*,0.3,-0.2,-0.6
COC(=O)C1=CN(C2CC2)C=C(C(=O)OC)C1c1cccc(OC)c1,4.2,-13.8,5.5*,0.2,0.8,13.1
CNc1nc(-c2ccc3c(c2)CCN3S(C)(=O)=O)cs1,-39.7,7.5,6.8*,0.0,0.4,4.9
COc1ccc2cc(S(=O)(=O)NC3CCCCC3)ccc2c1,-2.5,5.8,5.2*,0.1,0.1,11.3
Cc1ccc(S(=O)(=O)N(CC(=O)NCC2CCCO2)c2ccccc2Cl)cc1 (stereo unspecified),4.9,-18.8,1.4,-0.1,x,x
Cc1ccc(S(=O)(=O)Nc2cc(-n3c(C)nc4ccccc4c3=O)ccc2Cl)cc1,-18.4,9.5,-0.7,0.3,x,x
CCOc1ccc(C2C(C#N)=C(N)OC3=C2C(=O)CC(C)(C)C3)cc1 (stereo unspecified),-0.1,-5.1,8.0*,0.1,-0.3,-9.9
CCOC(=O)c1cnc2c(OC)cccc2c1Nc1cccc(C(=O)O)c1,-2.7,11.4,5.3*,-0.1,1.7,12.1

# Assay outcomes (PubChem)
